KCNQ2 enhance = enhances the rat KCNQ2 potassium channel; CHO-K1 KCNQ2, FluxOR thallium flux fluorescence; hits give high values; B-score at 10 µM; AID 2239; hit rate 0.54% among 310,000;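 active = fluorescence ratio B-score at least 3 SD of library B-scores, with initial fluorescence B-score within 3 of them, cut at about 5.3 in these data; same plate scores as AID 2156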;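 also: B-score of peak minus minimum over baseline fluorescence ratio after K+ and Tl+ stimulus; positive B-score means potentiation of KCNQ2 with more thallium influx and brighter signal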
Target sequence (O88943 whole entry, looked up): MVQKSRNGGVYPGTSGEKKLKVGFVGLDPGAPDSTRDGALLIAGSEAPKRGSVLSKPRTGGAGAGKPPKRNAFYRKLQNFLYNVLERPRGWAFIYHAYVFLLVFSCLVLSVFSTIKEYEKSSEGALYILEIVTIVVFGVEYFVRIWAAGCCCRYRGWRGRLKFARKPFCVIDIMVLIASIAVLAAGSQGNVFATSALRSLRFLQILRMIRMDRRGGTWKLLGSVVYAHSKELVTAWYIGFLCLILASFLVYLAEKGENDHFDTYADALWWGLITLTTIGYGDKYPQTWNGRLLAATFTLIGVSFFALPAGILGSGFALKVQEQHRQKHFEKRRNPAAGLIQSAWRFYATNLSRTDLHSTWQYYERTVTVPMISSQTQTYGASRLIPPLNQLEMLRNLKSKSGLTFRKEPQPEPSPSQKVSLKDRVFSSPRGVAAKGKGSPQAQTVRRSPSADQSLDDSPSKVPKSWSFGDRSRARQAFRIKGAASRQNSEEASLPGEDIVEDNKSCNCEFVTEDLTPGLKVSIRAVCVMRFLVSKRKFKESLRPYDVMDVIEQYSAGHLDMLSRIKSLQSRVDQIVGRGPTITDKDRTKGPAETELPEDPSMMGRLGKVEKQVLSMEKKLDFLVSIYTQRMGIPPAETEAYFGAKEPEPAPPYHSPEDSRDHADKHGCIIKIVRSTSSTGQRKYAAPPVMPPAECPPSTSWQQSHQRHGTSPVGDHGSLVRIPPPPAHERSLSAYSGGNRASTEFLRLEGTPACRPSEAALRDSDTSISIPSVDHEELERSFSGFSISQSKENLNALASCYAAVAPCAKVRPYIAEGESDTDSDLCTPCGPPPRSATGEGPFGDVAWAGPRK
KCNQ2 inh = KCNQ2 (rat) channel inhibition; CHO-K1 KCNQ2, FluxOR thallium flux, 20 min; hits give low values; B-score at 10 µM; O88943; hit rate 1.1% among 310,000;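 active = fluorescence ratio B-score at most minus 3 library SDs, with starting brightness B-score within 2 library SDs, cut at about -5.5 in these data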
Kir21 confirm = confirmation of mouse Kir2.1 potassium channel inhibitors; Tl flux remaining, % of negative control (hits give low values), % at 10 µM; AID 2032; hit rate 41% among 2,300; Kir2.1-expressing cells, FluxOR thallium flux fluorescence; hits give low values; shares compounds with KCNQ2 enhance;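 active = Primary-screen hit whose thallium flux fell at least 3 control SD below untreated wells in both duplicates, with normal baseline fluorescence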;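 also: 0% = blank wells without stimulus and 100% = stimulated no-compound controls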
HEK293 Tl flux = alters thallium flux in parental HEK293 cells, Kir2.1 counter-screen; shares compounds with KCNQ2 enhance; FluxOR thallium flux fluorescence; 0% = unstimulated blank wells; FluxOR signal as % of negative control (100 = no effect), % at 10 µM; hit rate 19% among 2,300;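 active = dye signal at least 3 control SD above or below untreated wells in both duplicates, raw fluorescence within 3, either direction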;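 also: percent is based on the flux ratio of peak minus minimum fluorescence over baseline F0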
CHO-K1 ctr = parental CHO-K1 activity in KCNQ2 potentiator counter-screen. hit rate 43% among 1,200. AID 2282. parental CHO-K1 cells, FluxOR thallium flux fluorescence; zero = vehicle mean+3SD, 100% = vehicle-minus-blank window. activity increase over 3SD of controls, % at 10 µM. shares compounds with KCNQ2 enhance;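 active = signal rise of at least 3 SD above the untreated control mean, in both duplicate wells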;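 also: counter screen of KCNQ2 potentiator hits so any rise reflects channel-independent effects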
KCNQ1 sel pot = tests whether KCNQ2 potentiators also act on human KCNQ1 | shares compounds with KCNQ2 enhance | CHO KCNQ1 stable, FluxOR thallium flux fluorescence; beyond 3SD, as % of vehicle-control signal | activation over 3SD threshold, % at 10 µM | hit rate 28% among 1,200;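 active = fluorescence ratio rise of at least 3 SD of vehicle wells above their mean, in both replicate wells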;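 also: 0% = vehicle mean plus 3 SD and 100% = vehicle minus unstimulated blank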
KCNQ2 pot conf = rat KCNQ2 channel potentiator confirmation. shares compounds with KCNQ2 enhance. CHO-KCNQ2 cells, FluxOR thallium flux fluorescence. potentiation, less the hit threshold, % at 10 µM. hit rate 68% among 1,200. AID 2287;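 active = fluorescence ratio rising 3 SD or more over the vehicle control mean in both replicates, plus primary screen hit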;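 also: peak minus minimum thallium fluorescence divided by baseline after K/Tl stimulus; 0% = vehicle mean plus 3 SD and 100% = vehicle minus unstimulated blank difference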
Kir21 spec = tests whether KCNQ2 potentiators also affect mouse Kir2.1; hit rate 2% among 1,200; HEK293 Kir2.1, FluxOR thallium flux fluorescence; activity over 3SD threshold, % at 10 µM; AID 2345; shares compounds with KCNQ2 enhance;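 active = fluorescence ratio rise of at least 3 SD above the vehicle-control mean, seen in both replicates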;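 also: 0% = vehicle mean plus 3 SD and 100% = vehicle minus no-stimulus blank window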
KCNQ2 W236L pot = potentiates the retigabine-insensitive rat KCNQ2 W236L mutant channel. hit rate 10% among 940. current increase over 3SD of negative controls (%), hits give high values, % at 25 µM. AID 2558. CHO KCNQ2-W236L, automated patch clamp current. shares compounds with KCNQ2 enhance;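 active = current increase at least 3 SD of the untreated controls above them in both duplicate recordings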
* marks the source's active call; other numbers are inactive results; i = inactive; · = not tested or not shown. Most compounds without a hit are left out; they make up all but 1.6% or so of the library.

SMILES | KCNQ2 enhance | KCNQ2 inh | Kir21 confirm | HEK293 Tl flux | others
CC(C)CCN1CCN(Cc2c(F)cccc2Cl)CC1CCO (centres undefined) | · | i | · | ·
CCN(CC)P(c1n(C)cc[n+]1C)N(CC)CC | · | i | · | ·
Cc1ccccc1N1CCN(C2CCCN(C(=O)COc3ccccc3)C2)CC1 (centres undefined) | · | i | · | ·
CCOC(=O)C1=C(NC(=S)NC(=O)c2ccccc2)c2ccccc2CC12CCCC2 | · | i | · | ·
COc1ccc(Br)cc1CNCCc1ccc2c(c1)OCO2 | · | i | · | ·
Cc1ccc(-c2cc(-c3ccccc3)cc(-c3ccccc3)[n+]2-c2ccc(C(=O)O)cc2)cc1 | · | i | · | ·
Clc1cccc(CNCCc2ccc3c(c2)OCO3)c1 | · | i | · | ·
O=[N+]([O-])c1ccc(-[n+]2c(-c3ccccc3)cc(-c3ccccc3)cc2-c2ccccc2)cc1 | 0.04 | i | · | ·
Oc1cccc2nc3ccccc3nc12 | 12* | i | i | i | CHO-K1 ctr=-14;KCNQ1 sel pot=-6;KCNQ2 pot conf=7.1*;Kir21 spec=-35;KCNQ2 W236L pot=i
CCN1CCN(Cc2ccc(C)cc2)CC1 | 1.3 | i | · | ·
Cc1cccc(CN2CCN(Cc3ccc(Cl)cc3)CC2)c1 | · | i | 24%* | i
CON(C)C(=O)Nc1ccc(Cl)cc1 | · | i | · | ·
O=C1OCc2cc(N=Nc3c(O)[nH]c(=O)[nH]c3=O)ccc21 | 0.47 | i | · | ·
O=[N+]([O-])c1cc(Cl)c(O)c(-[n+]2c(-c3ccccc3)cc(-c3ccccc3)cc2-c2ccccc2)c1 | · | i | · | ·
CCOc1ccc(-c2cc(C)[n+](CCN3CCOCC3)c(-c3ccc(OCC)cc3)c2)cc1 | · | i | · | ·
COc1ccc(CCNCc2cccn2C)cc1OC | · | i | · | ·
O=c1cccc2n1CC1CC2CN(Cc2cccc(Cl)c2Cl)C1 (centres undefined) | · | i | 38%* | i
Cc1cc(-c2ccccc2)cc(C)[n+]1Cc1ccccc1 | 1.8 | i | · | ·
Cc1cc(C(=O)CS(=O)c2ccc(F)cc2)cc(C)c1OC(=O)N(C)C (centres undefined) | · | i | · | ·
CCOc1cccc(CNCCc2c(C)[nH]c3ccc(OC(F)(F)F)cc23)c1O | · | i | 22%* | i
COc1ccc(C(O)P(=O)(OC(C)C)OC(C)C)cc1 (centres undefined) | 0.08 | i | · | ·
CN(C)c1ccc(-[n+]2c(-c3ccccc3)cc(-c3ccccc3)cc2-c2ccccc2)cc1 | -9.1 | -9.1* | i | i
Cc1ccc(Cn2nc(C(=O)Nc3ccc(Br)cc3)cc2C)cc1 | · | i | · | ·
COc1ccc(CNCCc2c(C)[nH]c3ccc(OC(F)(F)F)cc23)c(OC)c1 | · | i | i | i
FC(F)(F)c1cccc(-n2nnnc2C2(N3CCOCC3)CCCCC2)c1 | · | i | · | ·
SMILES | KCNQ2 enhance | KCNQ2 inh | Kir21 confirm | HEK293 Tl flux | others
CSc1ncc(CN2CCCC(C(=O)c3cccc(Cl)c3)C2)cn1 (centres undefined) | 1 | i | · | ·
CCc1ccccc1NC(=O)N1C[C@H]2C[C@@H](C1)c1cccc(=O)n1C2 | 0.24 | i | · | ·
CC(NCc1cccc(Cl)c1Cl)C(O)c1ccccc1 (centres undefined) | · | i | · | ·
CNCC(O)c1cccc(OC(=O)c2ccccc2C)c1 (centres undefined) | 0.15 | i | · | ·
O=C(Cn1ncc2c3ccccc3n(Cc3cccc(Cl)c3)c2c1=O)N1CCC2(CC1)OCCO2 | 13* | i | i | i | CHO-K1 ctr=109*;KCNQ1 sel pot=-18;KCNQ2 pot conf=58*;Kir21 spec=-28;KCNQ2 W236L pot=i
CC1=CC2/C=C(\C)CCC(O)C(O)/C=C/C(=O)C23C(=O)NC(CC(C)C)C3C1C (centres undefined) | · | i | 64%* | i
Cc1cc(C)n(-c2ccc(NN=C(C#N)C#N)cc2)n1 | · | i | · | ·
CCc1ccc(CNCCc2c[nH]c3ccccc23)cc1 | · | i | 18%* | i
O=C(CCCN1CCC2(CC1)C(=O)NCN2c1ccccc1)c1ccc(F)cc1 | 6* | i | i | i | CHO-K1 ctr=5.3*;KCNQ1 sel pot=64*;KCNQ2 pot conf=17*;Kir21 spec=-40;KCNQ2 W236L pot=i
Cc1nc2ccccc2c(=O)n1/N=C/c1cc(Br)cc(Br)c1O | 8.1* | i | i | i | CHO-K1 ctr=11*;KCNQ1 sel pot=-15;KCNQ2 pot conf=-26;Kir21 spec=-33
COc1ccc(CNCCc2c[nH]c3ccccc23)c(OC)c1C | 0.92 | i | 46%* | i
COc1ccc(CN2CCCC(C(=O)c3cccc(Cl)c3)C2)cc1 (centres undefined) | · | i | 24%* | i
O=C(c1ccc(Cl)cc1)C1CCCN(C2CCSCC2)C1 (centres undefined) | · | i | · | ·
CC1(C)C[C@H]2C=C(C=O)[C@]3(C=O)C[C@]3(C)[C@H]2C1 | -6 | -6* | 42%* | 71%*
O=P(Nc1ccccc1)(Nc1ccccc1)Oc1ccccc1 | · | i | · | ·
COc1ccc(NC(c2ccccc2F)P(=O)(Oc2ccccc2)Oc2ccccc2)cc1 (centres undefined) | · | i | · | ·
CCCc1cc(=O)oc2cc(OCC(=O)N3CCC(C(=O)O)(c4ccccc4)CC3)ccc12 | 0.88 | i | · | ·
Cc1ccc(-c2cc(-c3ccccc3)cc(-c3ccccc3)[n+]2-c2ccccc2)cc1 | · | i | 18%* | 59%*
CC(=O)c1ccc(-c2ccccc2)cc1 | 0.72 | i | · | ·
CC(C)(C#CCCCCC#CC(C)(C)[N+](C)(C)C)[N+](C)(C)C | 1 | i | · | ·
CCc1c(-c2ccccc2)nc2ccccc2c1C(=O)N1CCC2(CC1)OCCO2 | · | i | · | ·
N/C(=N\[N+](=O)[O-])NCCCC(NC(=O)CNC(=O)c1ccccc1)C(=O)O (centres undefined) | 1.1 | i | · | ·
COc1ccc(-c2cc(-c3ccccc3)[n+](C)c(-c3ccccc3)c2)cc1 | · | i | · | ·
Cc1ccc(CN2CCN(Cc3ccccc3F)CC2)cc1 | 0.52 | i | 42%* | i
O=C(c1ccc(F)cc1)C(Cc1ccccc1)N1CCCCC1 (centres undefined) | 0.07 | i | · | ·
